Our source for the z-score values is PubChem BioAssay AID492967 (ICCB-Longwood Screening Facility, Harvard Medical School, 2010).

Values joined by “and” are separate entries in the source; they are usually repeats but may differ in a detail not shown here. Identical values can stand only once. The campaign covered roughly 140,000 compounds. About 320 (0.23%) were called active. No stated cut-off is given here; in the data, active means z-score mostly below about -2.9 (no sharp cut-off); inactive means mostly above about -1.9. The list comes from a sample in which actives are over-represented; it also holds similar structures and randomly drawn compounds. The source holds several records for some structures; these can differ, active in one and inactive in another.

The assay has as its system CapD gamma-glutamyltranspeptidase (Bacillus anthracis Ames Ancestor). The assay is described as follows: inhibition of CapD gamma-glutamyltranspeptidase – biochemical, fluorescence intensity, primary screen (AID 492967). The note with it: purified CapD enzyme, fluorescence intensity read-out; stronger effect = lower value.
Take `C=CCOC(=O)c1cc(-c2ccc(/C=C3/NC(=S)NC3=O)o2)ccc1Cl`: the z-score is 0.96 (inactive).
With `CN(CC(=O)O)S(=O)(=O)c1ccc2oc3ccccc3c2c1`, the z-score was 0.355 (inactive).
On to `Cc1cccc(-n2nc3c(c2NC(=O)/C=C\c2ccco2)CSC3)c1C`, for which the z-score is -4.94 (active).
For `CC(=O)c1cc(Cl)cc(Cl)c1OC(=O)c1c(-c2c(Cl)cccc2Cl)noc1C`, the z-score was -0.58 (inactive).
For the molecule `Nc1ccc2c(c1)C/C(=C\c1ccco1)C2=O`, the z-score was -3.17 (inactive).
The value for `CN(C)/C=C/C(=O)C(Cc1ccc(Cl)cc1)Cc1ccc(Cl)cc1` was -0.33 (inactive).
In the case of `CC12CCC(C(=O)O)(CC1=O)C2(C)C` (stereo not given), the z-score was -0.19 (inactive).
With `COc1cc2c(C(=O)NCCC(C)C)cn(C)c(=O)c2cc1OC`, the z-score is 0.63 (inactive).
For `COc1cc(Br)c(C2C(C(=O)OCCOc3ccccc3)=C(C)NC3=C2C(=O)CCC3)cc1OC` (stereo not given), the z-score was 22.1 (inactive).
As to `CCOC(=O)c1cc2cccc(NC(=O)c3cccc(C(F)(F)F)c3)c2[nH]1`, the z-score is -0.595 (inactive).
The value for `O=C(OC1CCCCC1=O)c1ccc(O)cc1` (stereo not given) was -0.295 (inactive).
The value for `COc1cccc(N/C(SCc2c(F)cccc2Cl)=C(/C#N)C(=O)NCc2ccccc2)c1` was -0.425 (inactive); that for `ClCCOc1nc(N2CCOCC2)nc(N2CCOCC2)n1` was -0.68 (inactive); that for `CCCC(C(=O)O)N1C(=O)/C(=C/c2ccc(O)c(OCC)c2)SC1=S` (stereo not given) was -7.48 (active).
The value for `CC(C)C(=O)Nc1c2c(nn1-c1ccccc1)CSC2` was 0.225 (inactive); that for `CC1CCC(C(C)C)C(OCC(O)CN2CCN(c3ccccc3)CC2)C1` (stereo not given) was 0.045 (inactive); that for `CCn1c2ccccc2c2cc(CN3CCN(C(=O)c4ccccc4OC)CC3)ccc21` was 14 (inactive).
As to `CC(C)NC(=O)CN1CCN(S(=O)(=O)c2cc(Cl)ccc2Cl)CC1`, the z-score is -0.36 (inactive).
The value for `CC(C)C(=O)N=c1scc(-c2ccccc2)n1-c1ccccc1Cl` was 0.04 (inactive); that for `CC1(C)CC2(CCCN(CC#N)C2)CCS1` (stereo not given) was 0.425 (inactive).
The value for `CCN1C[C@]2(OC(=O)c3ccccc3NC(C)=O)CC[C@H](OC)[C@@]34C2C[C@@H]([C@@H]13)[C@@]1(O)C[C@H](OC)[C@H]2CC4[C@]1(O)[C@H]2OC` (stereo not given in full) was 7.48 (inactive); that for `Cc1ccc(N2CCN(c3ccccc3)CC2)nn1` was -0.315 (inactive).
For the molecule `O=C(CSc1ccc(Cl)cc1)N1CCC(C(F)(F)F)CC1`, the z-score was 0.56 (inactive).
As to `COc1ccc(C(Nc2ncnc3c2ncn3C2CC=C(CO)CC2)(c2ccccc2)c2ccccc2)cc1` (stereo not given), the z-score is -0.275 (inactive).
In the case of `CN(Cc1ccccc1)C(=O)Cn1ncc2c3ccccc3n(Cc3ccccc3F)c2c1=O`, the z-score was 0.685 (inactive).
The value for `CCOC(=O)N/N=C1/c2ccccc2C2(O)NC(=O)NC12O` (stereo not given) was 0.15 (inactive); that for `O=C(CSc1nc2ccc(Br)cc2c(=O)n1-c1ccccc1)NCc1ccco1` was 0.585 (inactive); that for `Nc1ccc(C(=O)Nc2nc3ccc(NC(=O)c4ccccc4)cc3s2)cc1` was 13.6 (inactive).
The value for `C=CCN1CCN(C(=O)C2CC2)CC1` was 0.655 (inactive); that for `COc1ccc(CCNC(=O)c2cn(C)c(=O)c3cc(OC)c(OC)cc23)cc1OC` was 1.5 (inactive); that for `COc1ccc2nc3oc(C(=O)NC4CC4)cc3cc2c1` was 3.45 (inactive).
On to `O=C1CC(c2c(Cl)cccc2Cl)c2ccc3ccccc3c2N1` (stereo not given), for which the z-score was 0 (inactive).
For `CCCCOc1ccc(C(=O)Nc2ccc3nc(SCC(=O)NCC4CCCO4)sc3c2)cc1` (stereo not given), the z-score was 0.345 (inactive).
The value for `O=C(COc1ccccc1)NCCc1nc2ccccc2n1Cc1ccccc1` was -8.12 (active).
The value for `CC1CCN(CC(=O)N2c3ccccc3C(C)(c3ccccc3)CC2(C)C)CC1` (stereo not given) was 0.18 (inactive).
The value for `Cc1c(Cl)cccc1NC(=O)c1ccc(-n2cccn2)c([N+](=O)[O-])c1` was 2.56 (inactive); that for `COc1ccc(C(=O)OC2CC(C)=CCC3(C)CCC(O)(C(C)C)C23)cc1O` (stereo not given) was -0.385 (inactive); that for `Fc1ccccc1-c1nc(N2CCC3(CC2)OCCO3)c2ccccc2n1` was -0.275 (inactive).
For the molecule `COc1cc2c(cc1OC)C(c1ccc(Cl)cc1)NC(=O)C2` (stereo not given), the z-score was -0.115 (inactive).
The value for `COc1ccc(CCNC(=O)CCC(=O)Nc2nc(-c3cc4ccccc4oc3=O)cs2)cc1OC` was 0.27 (inactive).
With `CC(=O)N1CCCN(S(=O)(=O)c2cccc3nonc23)CC1`, the z-score is -0.285 (inactive).
For `O=C(Cn1c2ccccc2c(=O)c2cc(Cl)ccc21)Nc1ccc(OCc2ccccc2)cc1`, the z-score is 0.395 (inactive).
With `FC(F)(F)c1cccc(N2CCN(C(=S)Nc3ccccc3)CC2)c1`, the z-score was -0.215 (inactive).
The value for `CCOc1ccc(/C=C2/SC(=S)N(CC(=O)O)C2=O)cc1` was -0.21 (inactive).
The value for `CCOC(=O)C1=NN(C(=O)CCc2ccccc2)C(O)(c2ccc(Cl)cc2)C1` (stereo not given) was -1.38 (inactive); that for `O=c1cc(CO)oc(C(Nc2cccc(C(F)(F)F)c2)c2ccccn2)c1O` (stereo not given) was -6.66 (active); that for `Cc1nc2ccccc2n1CC1CC1(Cl)Cl` (stereo not given) was -0.66 (inactive).
The value for `COC(=O)Nc1c(C)n(C)n(-c2ccccc2)c1=O` was 0.115 (inactive).
For the molecule `CCN1C(=O)/C(=C/c2ccccc2)SC1=S`, the z-score was 0.005 (inactive).
Consider `CCOc1ccc(CCNC(=O)c2nnc(-c3cccnc3)o2)cc1OCC`, for which the z-score is 0.25 (inactive).
The value for `O=C(O)c1ccccc1-c1ccccc1C(=O)Nc1nccs1` was 0.375 (inactive); that for `CS(=O)(=O)c1nc2ccccc2[nH]1` was 0.005 (inactive); that for `COC(=O)c1c(NC(=O)c2c(-c3c(Cl)cccc3Cl)noc2C)sc2c1CCCC2` was -0.55 (inactive).
The value for `Cc1c(NC(=O)c2cccnc2)c(=O)n(-c2ccccc2)n1C` was -0.255 (inactive) and -5.24 (active).
The value for `O=C(O)c1cc2ccccc2c(=O)s1` was 0.97 (inactive).
Regarding `Cc1cc(C)nc(N2CCN(C(=O)C(C)(C)C)CC2)n1`, the z-score is -0.02 (inactive).
The value for `Cc1cc(=O)oc2c3c(ccc12)OCN(c1ccccc1Cl)C3` was 21.1 (inactive); that for `Cn1cc(CC(=O)Nc2ccccc2)c2ccccc21` was -0.8 (inactive).
For `COc1ccc2oc(=O)c(C(=O)O)cc2c1`, the z-score is 31.1 (inactive).
In the case of `COc1ccc(OC)c(-n2c(=S)[nH]c3cc(C(=O)Nc4ccc(OC)c(OC)c4)ccc3c2=O)c1`, the z-score is -1.08 (inactive).
